The first assay has as its target TP53I13. Briefly: pooled miR-30 sensor sort-seq; sequence = guide strand. The note with it: shRNA.
TTGGTGACACCTGCGGAGGCAG had a sensor-assay potency score (higher = more potent) of -1.23. The sequence TGAGCCTCTGTCCTGGAGCTGG had a sensor-assay potency score (higher = more potent) of -1.27.

For TAGCCATACAAGCATAGGCCAG, the sensor-assay potency score (higher = more potent) is -1.71. TAGAGGAAGGTGACATCCTCAG returned a sensor-assay potency score (higher = more potent) of -0.655. The same measure, in the same setting: next, TGACTTGAACAGACACAGCCCC: -0.111. TCACTCTTGGTGACACCTGCGG: the sensor-assay potency score (higher = more potent) is -0.664. Still for that read-out and setting: in the case of TTTCACAGTAGATCCATGCCTT it was 0.393.

Another assay deals with TP73. The description is as above. The settings on record: shRNA.
Consider TTGTAAACAGGCATGGCCCGGA, for which the sensor-assay potency score (higher = more potent) is 0.143. Take TAGAGTTTCTTCAAGAGCGGGG: the sensor-assay potency score (higher = more potent) was 0.308. On the same count and under the same terms, in the case of TTGGGAGGTGAAATACTCGATG it was -0.725; in that of TGGAGCAGACTGTCCTTCGTTG, -1.24; in that of TAGTACGTGTCCTCGTCTCCAT, -0.503. As to TCGAAGTAGGTGCTGTCTGGTT, the sensor-assay potency score (higher = more potent) is -0.818. On the same count and under the same terms, in the case of TTTCACGACGTCGGTCACGTGC it was -1.03. On the same count and under the same terms, in the case of TTACACATGAAGTTGTACAGGA it was 1.03; in that of TTGGGTGTAGCTGCCGAACTGT, -0.212; in that of TGTAGCTGCCGAACTGTGCGGG, -0.215. Still for that read-out and setting: next, TCTGGTTCCAGAGAGCTCCAGA: 0.275; TACACAGCTGCTGTTACACATG: -0.991.

In a further assay the target is TPPP2. The description is as above. The settings on record: shRNA.
For the sequence TTGCTGGTGTCTGTCAAACGGT, the sensor-assay potency score (higher = more potent) was -1.11. The same measure, in the same setting: next, TTGATGATTCTCCAAACGCAGC: -1.67.

TCTTTGAACTGTTGAAACGTGA came in with a sensor-assay potency score (higher = more potent) of -0.298.

Regarding TTATTGTTTTCCAAGCTCCCTG, the sensor-assay potency score (higher = more potent) was -0.417.

Turning to TTGTTGTTCATTTCAGTGCCAC, the sensor-assay potency score (higher = more potent) stood at 0.0122. For the sequence TTGTCAGTCATCTCTTCCCGTC, the sensor-assay potency score (higher = more potent) is -0.714. On the same count and under the same terms, in the case of TTTGCTGAACACGATGTCCACG it was -0.579; in that of TGTAACCACTCACATAGCCTGT, -0.785; in that of TTGAACTGTTGAAACGTGATGG, 0.216.

Regarding TTGTTGCTTTAGTAGCGCCAGT, the sensor-assay potency score (higher = more potent) is -1.46. Sequence TTCTTGGCCTTGACTTTGCTGA gave a sensor-assay potency score (higher = more potent) of -0.996. Same read-out and setting: next, TTGTAACCACTCACATAGCCTG: -0.748.

A further assay addresses TPPP3. The description is as above. The note with it: shRNA.
Sequence TTGCCATTCATCTCTTGCCCAC yielded a sensor-assay potency score (higher = more potent) of -1.13. The sequence TTTCCGTCAGCCACCTTGCAGT came in with a sensor-assay potency score (higher = more potent) of -0.592. On the same count and under the same terms, in the case of TTTAGTGACGCCCACATTGGCT it was -0.692. The same measure, in the same setting: next, ACTGTCGTCCAGGATGTCCTGC: -0.739. The sequence TTGACTTTGGAGAAGACGATGT displayed a sensor-assay potency score (higher = more potent) of -0.378. On the same count and under the same terms, in the case of TTGTGGGAGCCCGTGTATCTGC it was -1.44.

TCGTCCAGGATGTCCTGCCGTC came in with a sensor-assay potency score (higher = more potent) of -0.707. The same measure, in the same setting: in the case of TTGGTCGCCAGCTCTTCCAGGG it was -0.176; in that of TTTTGCTTTAGTGACGCCCACA, -1.34.
Further: reference of the scale not given here.
